Rows were chosen to be rich in hits. Some 5.8% of all compounds tested hit in one or more screens of this group.
PINK1 expr mod = PINK1 expression modulation. Potency, µM (doses to about 76.6 µM), without a hit: top-dose activation (PINK1 increase), actives largely listed as activators. PINK1 immunofluorescence, high-content cytometry, 24 h. AID 624263. actives 0.2% (n = 410,000); active = well fitted activation curve with a large enough effect; inconclusive = small, poorly fitted or top-dose-only effect; cell line not stated here; note: % of control where 0% means no effect; nearly all actives have a fitted effect of over 65% in size
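Compound titrations (5 concentrations, 24 h) on a stable cell line; DMSO and CCCP controls. Endpoint: fixed-cell PINK1 immunofluorescence with mitochondrial, cell and nuclear markers, scanned by microplate cytometer.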
12-LOX inh = inhibitors of human 12S-lipoxygenase ALOX12; P18054; purified 12hLO, xylenol orange hydroperoxide absorbance; Potency, µM (doses to about 108 µM), for the others: at the highest dose activity change, negative = inhibition, hits mostly inhibitors; actives 1.1% (n = 580,000); note: % is set by controls: 0 for no effect and ±100 for the full control effect
Target sequence (P18054 whole entry, looked up): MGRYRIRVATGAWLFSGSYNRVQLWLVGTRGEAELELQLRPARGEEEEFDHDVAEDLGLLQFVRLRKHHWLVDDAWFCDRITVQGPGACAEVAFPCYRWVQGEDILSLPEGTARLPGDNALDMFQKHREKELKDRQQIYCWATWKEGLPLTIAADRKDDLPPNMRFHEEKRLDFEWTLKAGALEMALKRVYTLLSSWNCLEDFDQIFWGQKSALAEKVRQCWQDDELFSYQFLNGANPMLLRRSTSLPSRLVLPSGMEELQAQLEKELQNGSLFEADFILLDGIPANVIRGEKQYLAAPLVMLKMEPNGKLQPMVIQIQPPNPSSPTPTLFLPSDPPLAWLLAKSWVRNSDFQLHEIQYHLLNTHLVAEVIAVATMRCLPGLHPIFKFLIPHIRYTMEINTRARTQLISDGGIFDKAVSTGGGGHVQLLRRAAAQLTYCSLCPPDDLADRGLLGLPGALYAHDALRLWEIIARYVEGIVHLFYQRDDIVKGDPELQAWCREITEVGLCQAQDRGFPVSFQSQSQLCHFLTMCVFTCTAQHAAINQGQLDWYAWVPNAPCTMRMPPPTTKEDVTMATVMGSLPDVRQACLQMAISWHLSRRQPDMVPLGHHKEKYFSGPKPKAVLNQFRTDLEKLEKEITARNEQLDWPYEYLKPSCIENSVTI
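Purified human 12hLO at 150 nM in 25 mM Hepes, 0.01% Triton X-100, pH 7.0, preincubated 15 min at room temperature with compound. Reaction started with 40 uM arachidonic acid, 30 min at room temperature. Hydroperoxide measured by Fe-xylenol orange, 573/405 nm absorbance ratio.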
SW480 rereplic = induces DNA re-replication in SW480 colon adenocarcinoma cells; SW480 DNA re-replication, Hoechst DNA content imaging, 48 h; Potency, µM (titrated, usually from 46.1 µM), for inactives: at the highest dose re-replication activation, most hits filed as activators; actives 1.8% (n = 340,000); note: % of control where 0% means no effect; nearly all actives have a fitted effect of over 55% in size
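Hoechst fluorescence of nuclei (405 nm excitation, 500-530 nm emission) measured by plate-scanning imager after 48 hr compound exposure at 37 C; re-replication scored as increased number of nuclei with elevated intensity.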
KB-3-1 tox = kills parental KB-3-1 adenocarcinoma cells | KB-3-1 viability, CellTiter-Glo ATP luminescence, 72 h | Potency, µM (titrated, usually from 46.1 µM), actives largely listed as cytotoxic | actives 1.4% (n = 400,000) | AID 1347075; note: % is set by controls: 0 for no effect and ±100 for the full control effect; nearly all actives have a fitted effect of over 60% in size
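Cytotoxicity measured as CellTiter-Glo luminescence after 72 h at 37 C. Compound titrations were pinned onto drug-naive KB-3-1 parental adenocarcinoma cells grown in DMEM with 10% FBS, and normalized data fitted to concentration-response curves.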
KB-V1 MDR tox = KB-V1 MDR subline cytotoxicity; KB-V1 MDR cells viability, CellTiter-Glo, 72 h; Potency, µM (highest dose often 46.1 µM), actives largely listed as cytotoxic; actives 3.4% (n = 400,000); AID 1347076; note: % is set by controls: 0 for no effect and ±100 for the full control effect; nearly all actives have a fitted effect of over 60% in size
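Cytotoxicity toward P-gp-expressing KB-V1 cells was determined as loss of CellTiter-Glo luminescence after 72 h at 37 degrees C. Compounds were tested in quantitative HTS format across a concentration range, with curves fitted to normalized data.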
MCF10A rereplic = induces DNA re-replication in MCF 10a normal breast cells. MCF 10A DNA re-replication, Hoechst nuclear intensity, 48 h. AID 624296. Potency, µM (titrated, usually from 46.1 µM), without a hit: top-dose activity, positive = re-replication, actives largely listed as activators. actives 2.9% (n = 350,000); note: % of control where 0% means no effect; nearly all actives have a fitted effect of over 50% in size
* = called active by the depositor; [ ] = another dose, or the depositor's remark. Unless noted, calls come from the whole dose curve; as a rule, active = well fitted curve in the direction sought with a large enough effect; inconclusive = small, poorly fitted or top-dose-only effect, or another doubt; inactive = no such curve, though single readings can be large; an effect the other way counts as inactive or inconclusive. Potency is the fitted concentration of half-maximal effect.

O=C(COC(=O)c1ccc([N+](=O)[O-])o1)Nc1ccc(N2CCOCC2)cc1 was read as PINK1 expr mod 2%, 12-LOX inh 352%, SW480 rereplic -17%, KB-3-1 tox inactive, KB-V1 MDR tox inconclusive and MCF10A rereplic -16%.
Cc1cccc2cc3c(N)c(C(=O)N4CCc5ccccc54)sc3nc12 was read as PINK1 expr mod 9%, 12-LOX inh inconclusive, SW480 rereplic inconclusive, KB-3-1 tox inconclusive, KB-V1 MDR tox 9.2µM* and MCF10A rereplic inconclusive.
`CC(C)C(=O)NC(c1ccco1)c1c(O)ccc2ccccc12` (stereo unspecified) gave PINK1 expr mod 2%[38.3 µM], 12-LOX inh inconclusive, SW480 rereplic 27%, KB-3-1 tox inactive, KB-V1 MDR tox inactive and MCF10A rereplic 21µM*.
Screening CCc1nc(SCC(=O)N2CCCc3ccccc32)c2oc3ccccc3c2n1 returned 12-LOX inh -34%, SW480 rereplic -5%, KB-3-1 tox inconclusive, KB-V1 MDR tox 10µM* and MCF10A rereplic 16µM*.
`Cc1ccc(-c2nn(-c3ccccc3)cc2CO)cc1` gave PINK1 expr mod 2%, 12-LOX inh 230%, SW480 rereplic -5%, KB-3-1 tox inactive, KB-V1 MDR tox inactive and MCF10A rereplic -1%.
Cn1c(SCC(=O)N/N=C/C=C/c2ccccc2[N+](=O)[O-])nc2ccccc21 was read as PINK1 expr mod 8%, 12-LOX inh 3%, SW480 rereplic -4%, KB-3-1 tox inactive, KB-V1 MDR tox inactive and MCF10A rereplic -3%.
For COc1ccc2c(c1)CCN=C2Cc1ccc(OC)c(OC)c1 the results were PINK1 expr mod 2%, 12-LOX inh inconclusive, SW480 rereplic -1%, KB-3-1 tox inactive, KB-V1 MDR tox inconclusive and MCF10A rereplic 17%.
Screening Cn1cc([N+](=O)[O-])c(C(=O)Nc2cc(Oc3ccccc3)cc([N+](=O)[O-])c2)n1 returned PINK1 expr mod -3%, 12-LOX inh -21%, SW480 rereplic 4.1µM*, KB-3-1 tox inconclusive, KB-V1 MDR tox inconclusive and MCF10A rereplic 2.9µM*.
Screening Cc1ccc(C(=O)n2nc(-c3ccc(C)cc3)nc2N)cc1 returned 12-LOX inh -7%.
For O=C(Cn1nnnc1-c1ccc(Br)cc1)N1CCOCC1 the results were 12-LOX inh -1%.
For CCOC(=O)c1sc2nc(C3CC3)cc(-c3ccc(OC)cc3)c2c1N the results were PINK1 expr mod 11%, 12-LOX inh 14%, SW480 rereplic 6.5µM*, KB-3-1 tox inactive, KB-V1 MDR tox inactive and MCF10A rereplic 3.7µM*.
For Cc1ccc(S(=O)(=O)N2CCN(C(=O)COC(=O)Cc3c(F)cccc3Cl)CC2)c(C)c1 the results were PINK1 expr mod 2%, 12-LOX inh -19%, SW480 rereplic 9%, KB-3-1 tox inactive, KB-V1 MDR tox inactive and MCF10A rereplic -10%.
For CCc1c(C(=O)NCCc2ccc(OC)c(OC)c2)[nH]c(C)c1C(C)=O the results were PINK1 expr mod 11%[38.3 µM], 12-LOX inh -16%, SW480 rereplic -1%, KB-3-1 tox inactive, KB-V1 MDR tox 15µM* and MCF10A rereplic 19%.
O=[N+]([O-])c1ccccc1C=NNC(=S)NN=Cc1ccccc1[N+](=O)[O-] was read as PINK1 expr mod 6%, 12-LOX inh inconclusive, SW480 rereplic 21µM*, KB-3-1 tox inconclusive, KB-V1 MDR tox inconclusive and MCF10A rereplic 18µM*.
Screening O=C(Nc1ccc(Cc2ccncc2)cc1)C1CC1 returned PINK1 expr mod 0%[38.3 µM], 12-LOX inh 4%, SW480 rereplic 9%, KB-3-1 tox inactive, KB-V1 MDR tox inconclusive and MCF10A rereplic inconclusive.
`COc1ccc(/C=C/C(=O)c2ccc3c(c2)OCO3)cc1OC` gave PINK1 expr mod -2%, 12-LOX inh inconclusive, SW480 rereplic inconclusive, KB-3-1 tox inactive, KB-V1 MDR tox inconclusive and MCF10A rereplic inconclusive.
`CCOc1cc(/C=C2\SC(=S)N(N3CCOCC3)C2=O)ccc1O` gave PINK1 expr mod 3%, 12-LOX inh 9%, SW480 rereplic inconclusive, KB-3-1 tox inactive, KB-V1 MDR tox inactive and MCF10A rereplic -1%.
For CCCCn1c(=O)c2ccccc2n2c(=S)[nH]nc12 the results were PINK1 expr mod -1%, 12-LOX inh 6.3µM*, SW480 rereplic 1%, KB-3-1 tox inactive, KB-V1 MDR tox inactive and MCF10A rereplic -5%.
For CCOC(=O)C1=C(COC(=O)c2cc(S(=O)(=O)N(C)C)ccc2C)NC(=O)NC1C (stereo unspecified) the results were PINK1 expr mod -2%, 12-LOX inh 4%, SW480 rereplic -2%, KB-3-1 tox inactive, KB-V1 MDR tox 23µM* and MCF10A rereplic 1%.
For O=C(CSc1nnc2ccccn12)N1CCN(C(c2ccccc2)c2ccccc2)CC1 the results were 12-LOX inh 10%.
Screening COC(=O)c1sccc1NC(=O)Cn1nnc(-c2ccc(C)cc2)n1 returned PINK1 expr mod 6%[38.3 µM], 12-LOX inh 0%, SW480 rereplic -5%, KB-3-1 tox inactive, KB-V1 MDR tox 21µM* and MCF10A rereplic 3%.
Screening Cc1ccc(C(=O)NCCC23CC4CC(CC(C4)C2)C3)cc1 returned 12-LOX inh 1%.
Screening Cc1cccc(N2CCN(C(=O)CCCSc3nc4ccccc4[nH]3)CC2)c1C returned PINK1 expr mod 8%[38.3 µM], 12-LOX inh -9%, SW480 rereplic 4%, KB-3-1 tox inactive, KB-V1 MDR tox 5.8µM* and MCF10A rereplic -6%.
N#C/C(=C\c1cn(Cc2ccccc2)c2ccccc12)C(=O)NCc1ccco1 was read as PINK1 expr mod inconclusive, 12-LOX inh 23%, SW480 rereplic inconclusive, KB-3-1 tox inactive, KB-V1 MDR tox inactive and MCF10A rereplic 21µM*.
For CCn1c(C)c(C)c2cc(C(=O)N3CCc4ccccc4C3)ccc21 the results were PINK1 expr mod 3%, 12-LOX inh -28%, SW480 rereplic inconclusive, KB-3-1 tox 13µM*, KB-V1 MDR tox inconclusive and MCF10A rereplic 3.7µM*.
O=C(Nc1ccccc1C(F)(F)F)C1CCCC1 was read as PINK1 expr mod 0%, 12-LOX inh -2%, SW480 rereplic -5%, KB-3-1 tox inactive, KB-V1 MDR tox inactive and MCF10A rereplic 0%.
CCN(CC)c1ccc2cc(C(=O)NNC(=O)c3ccc(S(=O)(=O)N4CCCCC4)cc3)c(=O)oc2c1 was read as PINK1 expr mod 5%, 12-LOX inh -17%, SW480 rereplic 2.9µM*, KB-3-1 tox inactive, KB-V1 MDR tox 2.6µM* and MCF10A rereplic inconclusive.
COc1ccc(OC)c(Nc2nc(N)nc(CCl)n2)c1 was read as PINK1 expr mod 1%, 12-LOX inh 0%, SW480 rereplic 2.6µM*, KB-3-1 tox inactive, KB-V1 MDR tox inconclusive and MCF10A rereplic 29µM*.
